The record followed here is PubChem BioAssay AID1825 (The Scripps Research Institute Molecular Screening Center, 2009).

Molecules are shown by their SMILES. In all, about 290,000 compounds went through this assay and about 2,300 (0.79%) were called active. This is one part of a sample in which actives are shown more often than they occur. A number with no mark means an inactive call. Rule as the data show it: active = inhibition above about 22%; inactive = the rest.

The experiment is described as follows: cytotoxicity in IEC-6 intestinal epithelial cells, primary screen, cytotoxicity control for KLF5 inhibitor project, cell-based, luminescence (AID 1825).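 Also: 0% = plate median of test compound wells and 100% = cytotoxic reference compound wells.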 To be noted: IEC-6 cytotoxicity, luminescence viability; at 5 µM; stronger effect = higher value.
In the case of `COc1ccc(Oc2cn[nH]c2-c2ccc(OC)cc2O)cc1`, the inhibition was 0%.

For the compound `COc1cccc(C(O)c2nc3ccccc3n2C)c1` (stereo not given), the inhibition was -1%.

On to `CCC1CCCCN1C(=O)CSc1nc2c(c(=O)n1C)SC(C)C2` (stereo not given), for which the inhibition is 0%.

Take `CCC(CC)c1nnc(NC(=O)C2CCN(C(=O)c3ccco3)CC2)s1`: the inhibition was -0.9%.

Take `O=C(CN1C(=O)C2C3C=CC(C3)C2C1=O)Nc1nc(-c2ccccn2)cs1` (stereo not given): the inhibition was 32.2% (active).

For `O=C1C(=O)N(CCCN2CCOCC2)C(c2ccc([N+](=O)[O-])cc2)/C1=C(\O)c1ccc2c(c1)OCCO2` (stereo not given), the inhibition is -1.8%.

With `COC(=O)c1ccc(S(=O)(=O)N2CCc3ccccc3C2)cc1`, the inhibition is 1.8%.

On to `Cc1ccc(-c2cc(C(=O)NCC3CCCO3)c3ccccc3n2)o1` (stereo not given), for which the inhibition was -6%.

As to `Cc1ccc(OCC(=O)Nc2ccc(N3CCN(C(=O)c4ccco4)CC3)cc2)c(C)c1`, the inhibition is -14.8%.

With `COC(=O)Nc1nc2ccc(Sc3ccccc3)cc2[nH]1`, the inhibition is 81.4% (active).

As to `CCOC(=O)CSC1=C(C#N)C(c2sccc2C)CC(=O)N1` (stereo not given), the inhibition is 81.1% (active).

Turning to `C/C(=N\NC(=O)c1ccccc1F)c1ccccn1`, the inhibition was 29.2% (active).

Regarding `Cc1cc(Cl)ccc1C(=O)C1CCCN(C(=O)c2nonc2C)C1` (stereo not given), the inhibition was -1.1%.

As to `COc1ccc(Nc2ncc(C(=O)N3CCN(c4ccccc4OC)CC3)c3ccccc23)cc1`, the inhibition is 11.7%.

Regarding `COc1cccc2sc(N(CCCN(C)C)C(=O)C(c3ccccc3)c3ccccc3)nc12`, the inhibition is 3.5%.

Take `CC(C)(C)c1cc2cccnc2n1Cc1cccc(F)c1`: the inhibition was -9.9%.

For the compound `COc1ccccc1CNC(=O)C1CCN(S(=O)(=O)c2ccc3c(c2)CC(C)N3C(=O)C2CC2)CC1` (stereo not given), the inhibition is 3.9%.

Turning to `CSc1ccccc1OCc1cc(C(=O)N2C[C@H]3CC[C@H]2C3)no1`, the inhibition was 1.9%.

In the case of `CCn1c(SCC(=O)NC2=NCCS2)nnc1C(C)NC(=O)c1ccccc1F` (stereo not given), the inhibition is 0.1%.

Take `CCOC(=O)c1cnc(-n2nc(C)cc2C)nc1Nc1cccc(C(C)=O)c1`: the inhibition was 1.3%.

Regarding `CCCOC(=O)c1[nH]c2c(c1C)C(=O)CC(c1cccs1)C2` (stereo not given), the inhibition was 81.1% (active).

With `Cc1nc(Nc2ccc3c(c2)OCCO3)c2nnn(Cc3ccccc3Cl)c2n1`, the inhibition is 22.2% (active).

In the case of `COc1ccccc1-c1nc(C#N)c(N2CCC(C(N)=O)CC2)o1`, the inhibition was 0.7%.

Take `CCOc1ccccc1NC(=O)Cn1nnc(C(=O)NCc2cccs2)c1N`: the inhibition is 84.2% (active).

Take `COc1ccc(C(=O)NCC(=O)N/N=C/c2cccnc2)cc1`: the inhibition was 3.2%.

For the compound `Cc1cccc(NC(=O)c2ccc([N+](=O)[O-])o2)c1`, the inhibition was 66.2% (active).

On to `COc1ccccc1-c1nnc(NC(=O)c2ccc3ncsc3c2)o1`, for which the inhibition was 22.8% (active).

With `Cc1cnc(C(=O)Oc2cccc(Cl)c2Cl)cn1`, the inhibition is 5.1%.

In the case of `O=C(c1cc2sccc2n1Cc1ccc(F)cc1)N1CCc2ccccc21`, the inhibition is 1.8%.

As to `CCOc1cc(/C=C/c2nc3ccccc3c(=O)[nH]2)cc(Br)c1OC`, the inhibition was 48.7% (active).

As to `Cc1ccc(Oc2nc(-c3ccccn3)nc3ccccc23)cc1`, the inhibition is 8.9%.

On to `COCCNC(=O)C(c1ccc(C)cc1)N(C(=O)CCC(=O)Nc1ccccn1)c1cccc(C)c1` (stereo not given), for which the inhibition is 7%.

As for `COc1cc(OC)nc(S(C)(=O)=O)n1`, the inhibition was 6.6%.

For the compound `COc1ccc(S(=O)(=O)N2CCC(C(=O)NCc3ccco3)CC2)cc1C`, the inhibition was -0.7%.

In the case of `CCc1nn(CCCC(=O)Nc2ccc(C)c(C)c2)c(=O)c2cc3occc3n12`, the inhibition was -1.7%.

For the compound `O=C(Nn1cc(C(=O)N2CCN(c3ccccc3F)CC2)c2ccccc2c1=O)c1cnccn1`, the inhibition is 23.7% (active).

As to `CC1CCCN(S(=O)(=O)c2ccc(C(=O)Nc3nnc(-c4ccncc4)o3)cc2)C1` (stereo not given), the inhibition is -1%.

Regarding `COc1ccc(-c2cn(-c3ccc(OC)cc3)c(=S)[nH]2)cc1`, the inhibition was -3.2%.

`O=C(Cc1cccs1)Nc1ccc([N+](=O)[O-])cc1`: the inhibition is -0.5%.

Take `CCCc1c(C(=O)N/N=C(\C)CCc2ccc(OC)cc2)nnn1-c1nonc1N`: the inhibition is 1.1%.

Consider `Cn1nccc1C(=O)NC1CCCc2c1cnn2-c1ccc(F)cc1F` (stereo not given), for which the inhibition is 31% (active).

Regarding `CCOc1ccc(S(=O)(=O)Nc2ccc(OC)nc2)cc1`, the inhibition is 6.1%.

`O=S(=O)(c1ccc(Br)cc1)N1CCC(c2nc3ccccc3[nH]2)CC1`: the inhibition is 43.7% (active).

With `COc1ccc(C(=O)Nc2ccc(NC(=O)C(C)C)nc2)cc1`, the inhibition was -0.5%.

As to `COc1ccc(C(=O)NC2CCCc3c2cnn3-c2cccc(C)c2C)c(OC)n1` (stereo not given), the inhibition is 8.5%.

As for `O=C(CNC(=O)c1ccc(Br)o1)Nc1ccccc1`, the inhibition was -1.9%.

Consider `CC(C)NC(=S)N1CCN(C(c2ccccc2)c2ccccc2)CC1`, for which the inhibition was -1.6%.

Take `O=C(NC1(C(F)(F)F)NC(=O)N(C2CCCCC2)C1=O)c1ccco1` (stereo not given): the inhibition was 3.5%.

On to `CCOC(=O)C(=Cc1ccccc1OC)C(=O)OCC`, for which the inhibition was -0.6%.

As for `O=C(NCCc1nnc2ccc(SCC(=O)N3CCOCC3)nn12)c1ccccc1`, the inhibition is -3.4%.

For the compound `COc1cccc(C(=O)Nc2ccc(N3CCCC3)cc2)c1`, the inhibition is 24.2% (active).

As to `Clc1cccc(N=C2NN=C(c3ccc4c(c3)OCCO4)CS2)c1`, the inhibition is -1.6%.

Turning to `CCOc1cc(C)c(S(=O)(=O)NCc2ccccn2)cc1C`, the inhibition is 4.3%.

`Cc1ccc(-c2csc(NC3OC(=O)c4ccccc43)n2)cc1` (stereo not given): the inhibition was 34.7% (active).

Consider `COc1ccccc1NC(=O)CN(c1ccccc1OC)S(=O)(=O)c1ccccc1`, for which the inhibition is -4.1%.

Regarding `COc1cccc(OC)c1C(=O)Nc1c(C(=O)N2CCN(c3ccccn3)CC2)oc2ccccc12`, the inhibition is 0%.

`COc1cccc2sc(N(CCCN(C)C)C(=O)CCS(=O)(=O)c3ccccc3)nc12`: the inhibition is 50% (active).

Regarding `Cc1ccc(Oc2ccc3c(c2)C(=O)N(c2cccc4cccnc24)C3=O)cc1`, the inhibition is 25.8% (active).

Regarding `O=C(O)c1cc([N+](=O)[O-])c(Nc2cccc3ccccc23)c([N+](=O)[O-])c1`, the inhibition is 4.7%.

On to `CC1C(=O)Nc2ccc(S(=O)(=O)N3CCN(c4ccccc4F)CC3)cc2NC1=O` (stereo not given), for which the inhibition was 1.5%.

On to `COc1ccc(CCNC(=O)c2c(C)nn(-c3ccccc3)c2Cl)cc1`, for which the inhibition is -1.7%.

As for `CC(=O)Nc1c2c(nn1-c1cccc(C)c1)CSC2`, the inhibition was 2.5%.

As to `COc1cc(OC)c(OC)cc1/C=N/Nc1ncnc2c1[nH]c1ccc(C)cc12`, the inhibition is -4.4%.

With `CCOc1ccc2nc(Nc3nc4ccc(NC(C)=O)cc4s3)sc2c1`, the inhibition was -2.2%.

With `Cc1ccc(/C=C2\CCn3c2nc2cc(C(=O)O)ccc2c3=O)c(C)c1`, the inhibition is 1.8%.

Turning to `S=c1[nH]c(-c2cccs2)cn1-c1ccccc1`, the inhibition is -0.4%.

For `CCOn1c(SC(C)C)nc2ccccc2c1=O`, the inhibition was -3.8%.

Regarding `CN(c1ccccc1)S(=O)(=O)c1ccc(Cl)c(C(=O)OCC(=O)NCc2ccco2)c1`, the inhibition was -4.1%.

Turning to `Cc1ccccc1NC(=O)CSc1nc2ccc(Nc3nc(N4CCOCC4)nc(N4CCOCC4)n3)cc2s1`, the inhibition is 3.9%.

For the compound `CCOC(=O)c1csc(CCNC(=O)c2oc3c(Cl)cc(C)cc3c2C)n1`, the inhibition was -2.4%.

As for `COc1ccccc1/C=C1\SC(=O)N(CCC(=O)N(C)C2CCS(=O)(=O)C2)C1=O` (stereo not given), the inhibition is -0.8%.

Consider `Fc1cccc(CSc2nnc3ccc(-c4ccncc4)nn23)c1`, for which the inhibition was -4%.

With `COc1cccc(NC(=O)CN(C)C(=O)c2ccccc2CCc2ccccc2)c1`, the inhibition is -3.1%.

For the compound `C=CCc1ccccc1OCC(=O)N/N=C/c1ccccc1OCC`, the inhibition was 1.4%.

Consider `CC(C)OCCCNc1ncnc2c1[nH]c1ccc(F)cc12`, for which the inhibition is 31.5% (active).

Consider `Cn1c(=O)[nH]c(=O)c2c1nc(N1CCN(C(c3ccccc3)c3ccccc3)CC1)n2CCO`, for which the inhibition is -7.4%.

Turning to `O=C(CNC(=O)c1cccs1)N/N=C/c1cccc(Br)c1`, the inhibition was -5.3%.

Consider `CC1(C)CC(N2CCN(C(c3ccccc3)c3ccccc3)CC2)=CC(=[N+]2CCCCC2)C1`, for which the inhibition was 30.6% (active).

In the case of `COc1ccc(C2CC(=O)Nc3cc(C)c(C)cc32)c(OC)c1OC` (stereo not given), the inhibition was 1.9%.

`COc1ccc(C(=O)Nc2ccc(N3CCC(C)CC3)cc2)cc1Br`: the inhibition is -5.3%.

As for `CCn1cc(/C=C(\NC(=O)c2cc(OC)c(OC)c(OC)c2)C(=O)N2CCN(C)CC2)c2ccccc21`, the inhibition is 6.9%.

As to `COc1ccc(C(=O)c2c(C)c(CCC#N)n3ccccc23)c(OC)c1`, the inhibition was -1.3%.

As for `Cc1ccc(-c2cc(=O)c3ccc(Cl)cc3[nH]2)cc1`, the inhibition was 0.6%.

Take `CCCCNC(=O)CCn1nc(-c2ccc(Cl)cc2)ccc1=O`: the inhibition was -2.4%.

Regarding `C/C(=N\NC(=O)Cc1ccc(Cl)cc1)c1ccccn1`, the inhibition was -2.8%.

On to `O=C(c1ccccc1F)N(Cc1ccccc1)Cc1ccccc1`, for which the inhibition was -1.4%.

On to `CC(C)c1nc2ccc(C(=O)O)cc2[nH]1`, for which the inhibition was -6%.

On to `COc1cccc(/C=N/Nc2ccc(Cl)nn2)c1`, for which the inhibition was -3.1%.

`CC(C)c1ccc(Cc2nnc(NCCCO)[nH]c2=O)cc1`: the inhibition is 3.6%.

For `CC(=O)N(c1ccc2oc(=O)sc2c1)S(=O)(=O)c1ccc(C)cc1`, the inhibition is -2.8%.

Turning to `O=C(CN1CCN(Cc2ccccc2)CC1)Nc1ccc(F)c(F)c1`, the inhibition was 6.7%.

Take `O=C(NNc1ccccn1)c1ccc(Cl)nc1`: the inhibition was -4.7%.

For the compound `Cc1cccc(NC(=O)C(C)SCc2ccccc2)c1` (stereo not given), the inhibition is 0.6%.

`COc1ccc(CNC(=O)C(C)n2nc(C)c3c(C)n(-c4ccccc4)nc3c2=O)c(OC)c1` (stereo not given): the inhibition was 0.3%.

As for `COc1ccc(N(C(=O)CNC(=O)c2ccco2)C(C(=O)NCC2CCCO2)c2ccccc2)cc1Cl` (stereo not given), the inhibition is 4.1%.
